{
  "source": "PubChem BioAssay (Tox21)",
  "note": "Inconclusive results are not listed. Where a call stands in place of a potency, no number is given. Unmarked numbers belong to inactive results. Calls of active or inactive are those of the source. Calls come from the whole dose curve; as a rule, active = well fitted cell-killing curve with a large enough effect in the repeat runs; inconclusive = weak or mixed curves, or effect the other way; inactive = flat fitted curve, though single readings scatter.",
  "data": [
    {"assay": "qHTS assay to identify small molecule antagonists of the estrogen receptor alpha (ER-alpha) signaling pathway using the BG1 cell line in the presence of 0.1 nM 17-beta-estradiol - cell viability counter screen (AID 1259241); note: nearly all actives have a fitted effect of over 40% in size", "conditions": "VM7Luc4E2 (BG1) viability, CellTiter-Fluor protease, 22 h, 0.1 nM estradiol agonist added; series mostly up to 92.4 µM", "how_it_was_run": "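Estradiol-stimulated (0.1 nM) VM7Luc4E2 cells exposed to compounds 22 hr; viability measured by fluorescence of cleaved CellTiter-Fluor substrate after 30 min.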", "values": [
      {"molecule": "CCOC(=O)[C@@H](C)Oc1ccc(Oc2nc3ccc(Cl)cc3o2)cc1", "Potency": "inactive"},
      {"molecule": "CCCCCCCCSCCO", "Potency": "inactive"},
      {"molecule": "CC(C)(C)C(=O)C(Oc1ccc(Cl)cc1)n1ccnc1", "note": "(stereo not given)", "Potency": "inactive"},
      {"molecule": "Cc1oncc1C(=O)Nc1ccc(C(F)(F)F)cc1", "Potency": "inactive"},
      {"molecule": "CC1(C)C2=CCCC(C)(C)[C@]23CC[C@H]1C3", "Potency": "inactive"},
      {"molecule": "COC(=O)[C@@H]1CC2=CC(=O)CC[C@]2(C)[C@@]23O[C@@H]2C[C@@]2(C)[C@@H](CC[C@@]24CCC(=O)O4)[C@H]13", "Potency": "inactive"},
      {"molecule": "CCC(C(=O)OCCOCCN(CC)CC)c1ccccc1", "note": "(stereo not given)", "Potency": "inactive"},
      {"molecule": "C[Si]1(C)O[Si](C)(C)O[Si](C)(C)O1", "Potency": "inactive"},
      {"molecule": "CN1C(=O)CC(C)(c2ccccc2)C1=O", "note": "(stereo not given)", "Potency": "inactive"},
      {"molecule": "CN1CCN(c2c(F)cc3c(=O)c(C(=O)O)cn4c3c2OCN4C)CC1", "activity change, negative = cytotoxicity": "0.712% [at 19 µM]"},
      {"molecule": "Cc1cc(O)c(C(C)C)cc1Cl", "Potency": "inactive"},
      {"molecule": "CCOc1cc(N)c(Cl)cc1C(=O)NCC1CN(Cc2ccc(F)cc2)CCO1", "note": "(stereo not given)", "Potency": "inactive"},
      {"molecule": "CC1=NN(c2ccc(C(=O)O)cc2)C(=O)C1", "Potency": "inactive"},
      {"molecule": "CC(=O)Oc1ccc(C(=C2CCCCC2)c2ccc(OC(C)=O)cc2)cc1", "Potency": "inactive"},
      {"molecule": "CCCCC1C(=O)N(c2ccccc2)N(c2ccc(O)cc2)C1=O", "note": "(stereo not given)", "Potency": "inactive"},
      {"molecule": "Cc1ccc(Nc2nccc(N(C)c3ccc4c(C)n(C)nc4c3)n2)cc1S(N)(=O)=O", "Potency": "inactive"},
      {"molecule": "COc1cc2[nH]c(=O)[nH]c(=O)c2cc1OC", "Potency": "inactive"},
      {"molecule": "CC(=O)[C@H]1CC[C@H]2[C@@H]3C=CC4=CC(=O)CC[C@@]4(C)[C@@H]3CC[C@]12C", "Potency": "inactive"},
      {"molecule": "CCn1cc(C(=O)O)c(=O)c2cc(F)c(N3CCNCC3)nc21", "Potency": "inactive"},
      {"molecule": "CC(CCc1ccc2c(c1)OCO2)NN", "note": "(stereo not given)", "Potency": "inactive"},
      {"molecule": "CCCCC(=O)O[C@]1(C(=O)CO)CC[C@H]2[C@@H]3CCC4=CC(=O)CC[C@]4(C)[C@H]3[C@@H](O)C[C@@]21C", "Potency": "inactive"},
      {"molecule": "COc1ccc([C@@H]2Sc3ccccc3NC(=O)[C@@H]2O)cc1", "Potency": "inactive"},
      {"molecule": "CN1CCCN=C1/C=C/c1cccs1", "Potency": "inactive"},
      {"molecule": "O=C(NCCCN1CCOCC1)c1ccc(Cl)cc1", "Potency": "inactive"},
      {"molecule": "CCCCCC=CCC=CCCCCCCCC(=O)OCC", "Potency": "inactive"},
      {"molecule": "CC(=O)CC(c1ccc([N+](=O)[O-])cc1)c1c(O)c2ccccc2oc1=O", "note": "(stereo not given)", "Potency": "inactive"},
      {"molecule": "CCc1nn(CCCN2CCN(c3cccc(Cl)c3)CC2)c(=O)n1CCOc1ccccc1", "Potency": "inactive"},
      {"molecule": "c1cnc2c(n1)CCCC2", "Potency": "inactive"},
      {"molecule": "CC1CN(c2cc3c(cc2F)c(=O)c(C(=O)O)cn3-c2ccc(F)cc2F)CCN1", "note": "(stereo not given)", "activity change, negative = cytotoxicity": "6.15% [at 8.39 µM]"},
      {"molecule": "CCOC(=O)C(C)Oc1ccc(Oc2nc3ccc(Cl)cc3o2)cc1", "note": "(stereo not given)", "Potency": "inactive"},
      {"molecule": "O=C(CCCCCCC(=O)Nc1ccccc1)NO", "Potency": "inactive"},
      {"molecule": "C=CC(=C)CCCC(C)(C)OC(C)=O", "Potency": "inactive"},
      {"molecule": "Nc1c(I)cc(I)c(C(=O)N(CCC(=O)O)c2ccccc2)c1I", "Potency": "inactive"},
      {"molecule": "O=C(O)C(Cc1cc(I)c(O)c(I)c1)c1ccccc1", "note": "(stereo not given)", "Potency": "inactive"},
      {"molecule": "COC(=O)c1cc(Cl)ccc1NS(=O)(=O)C(F)(F)F", "Potency": "inactive"},
      {"molecule": "O=C1OCCN1/N=C/c1ccc([N+](=O)[O-])o1", "Potency": "inactive"},
      {"molecule": "NCC1CCCC(CN)C1", "note": "(stereo not given)", "Potency": "inactive"},
      {"molecule": "CCC1(C)CC(=O)NC1=O", "note": "(stereo not given)", "Potency": "inactive"},
      {"molecule": "N#C[C@@H]1C[C@@H]2C[C@@H]2N1C(=O)[C@@H](N)C12CC3CC(CC(O)(C3)C1)C2", "Potency": "inactive"},
      {"molecule": "CC1(C)O[C@@H]2C[C@H]3[C@@H]4CCC5=CC(=O)C=C[C@]5(C)[C@H]4[C@@H](O)C[C@]3(C)[C@]2(C(=O)CO)O1", "Potency": "inactive"}
    ]}
  ]
}
